# Reference: PubChem BioAssay (NCATS)
# Results filed as inconclusive are left out. Where a call stands in place of a potency, no number is given. A number with no mark means an inactive call. Activity calls are given as the source filed them. Unless noted, the call rests on the fitted dose curve.
# Legend:
# [1] = Primary qHTS for inhibitors of SARS-S pseudo-typed particle cell entry (AID 1479145); further: nearly all actives have a fitted effect of over 45% in size; further: potency means the concentration at half of the fitted maximal effect; on activity change, negative = inhibition: series mostly up to about 57 µM
# [2] = Primary qHTS for Huh7 cytotoxicity: counterscreen for inhibitors of MERS-S pseudotyped particle cell entry (AID 1479147); further: potency means the concentration at half of the fitted maximal effect
# [3] = Primary qHTS for inhibitors of MERS-S pseudo-typed particle cell entry (AID 1479149); further: nearly all actives have a fitted effect of over 60% in size; further: potency means the concentration at half of the fitted maximal effect; on activity change, negative = inhibition: series mostly up to about 57 µM
# [4] = Primary qHTS for Vero E6 cytotoxicity: counterscreen for inhibitors of SARS-S pseudo-typed particle cell entry (AID 1479150); further: potency means the concentration at half of the fitted maximal effect
# [5] = molecular target: Cytochrome P450 2D6 (Homo sapiens) (UniProt P10635); experiment: Cytochrome P450 family 2 subfamily D member 6 (CYP2D6) small molecule antagonists: luciferase biochemical (cell-free) qHTS assay (AID 1645840; active means well fitted curve in the direction sought with a large enough effect in the repeat runs; an effect the other way counts as inactive or inconclusive; further: series mostly up to about 57 µM; nearly all actives have a fitted effect of over 55% in size)
# Summary of the method: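 P450-Glo CYP2D6 system: proluciferin substrate converted by enzyme to luciferin, read by luminescence proportional to activity. Enzyme-substrate mix with compound 10 min at room temperature, then NADPH regeneration 1 h before detection reagent.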
# [6] = molecular target: Cytochrome P450 2C9 (Homo sapiens) (UniProt P11712); experiment: Cytochrome P450 family 2 subfamily C member 9 (CYP2C9) small molecule antagonists: luciferase biochemical (cell-free) qHTS assay (AID 1645842; active means well fitted curve in the direction sought with a large enough effect in the repeat runs; an effect the other way counts as inactive or inconclusive; further: nearly all actives have a fitted effect of over 55% in size; further: potency means the concentration at half of the fitted maximal effect; on activity change, negative = inhibition: series mostly up to about 57 µM)
# Summary of the method: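 P450-Glo CYP2C9 system: proluciferin substrate with enzyme in mix containing 0.4% BSA, 10 min at room temperature, then NADPH regeneration solution added and incubated 1 h at 37C. Detection reagent stopped reaction; luminescence read after 20 min as RLU.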
# [7] = molecular target: Calcium and integrin-binding protein 1 (Homo sapiens) (UniProt Q99828); experiment: Primary qHTS for Identification of Calcium Integrin Binding Protein 1 (CIB1) Competitor (AID 1508620; active means well fitted curve in the direction sought with a large enough effect; an effect the other way counts as inactive or inconclusive;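 further: GST tagged CIB1 binding a fluorescein labelled alphaIIb integrin peptide tracer; top concentration of the series differs between compounds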)
# Summary of the method: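 Fluorescence polarization competition: CIB1-GST (1 uM final) preincubated with compound 15 min at room temperature, then FITC-labeled alphaIIb peptide (100 nM final) added for another 15 min. Polarization read at Ex 480/Em 540.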
# [8] = Primary qHTS for small molecule stabilizers of the endoplasmic reticulum resident proteome: Secreted ER Calcium Modulated Protein (SERCaMP) assay (AID 1508630; active means well fitted curve in the direction sought with a large enough effect; an effect the other way counts as inactive or inconclusive)
# Summary of the method: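 The SH-SY5Y reporter protocol was run at 3 concentrations up to 38.3 uM (primary) or 11 concentrations (follow-up): 16 h compound, 100 nM thapsigargin for 4 h, then extracellular luciferase luminescence.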
# [9] = Confirmatory qHTS for VERO E6 Cytotoxicity Assay: Counterscreen for SARS-CoV-2 CPE Assay (AID 1508605); further: nearly all actives have a fitted effect of over 60% in size; further: potency means the concentration at half of the fitted maximal effect
# [10] = molecular target: Calcium and integrin-binding protein 1 (Homo sapiens) (UniProt Q99828); experiment: Confirmatory qHTS for Identification of Calcium Integrin Binding Protein 1 (CIB1) Competitor (AID 1508617; active means well fitted curve in the direction sought with a large enough effect; an effect the other way counts as inactive or inconclusive; further: nearly all actives have a fitted effect of over 65% in size; further: potency means the concentration at half of the fitted maximal effect)
# Summary of the method: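 Confirmatory qHTS measures displacement of a FITC-alphaIIb peptide (100 nM) from CIB1-GST (1 uM) by fluorescence polarization. Calcium-containing HEPES buffer, pH 7.4; two 15 min room-temperature incubations.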
# [11] = A High-Content qHTS Against Drug Library for the Identification of Small Molecules that Inhibit DYT1 Early Onset Primary Dystonia-Associated Cell Pathology (AID 1645839); further: potency means the concentration at half of the fitted maximal effect
# Summary of the method: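 Induced EGFP-delE TorsinA cells are imaged after 48 h of compound treatment. Punctate fusion-protein distribution gives the %pathology value, while nuclei counts flag toxicity. Wild-type EGFP-hTOR1A cells define the normal pattern.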
# Calcium and integrin-binding protein 1 (Homo sapiens), sequence (Q99828 whole entry, looked up): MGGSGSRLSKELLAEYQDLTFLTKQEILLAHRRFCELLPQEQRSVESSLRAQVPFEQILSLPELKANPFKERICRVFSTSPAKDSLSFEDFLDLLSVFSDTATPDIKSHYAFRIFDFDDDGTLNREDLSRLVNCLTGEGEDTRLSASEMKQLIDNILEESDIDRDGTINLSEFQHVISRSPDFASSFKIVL
# Cytochrome P450 2C9 (Homo sapiens), sequence (P11712 whole entry, looked up): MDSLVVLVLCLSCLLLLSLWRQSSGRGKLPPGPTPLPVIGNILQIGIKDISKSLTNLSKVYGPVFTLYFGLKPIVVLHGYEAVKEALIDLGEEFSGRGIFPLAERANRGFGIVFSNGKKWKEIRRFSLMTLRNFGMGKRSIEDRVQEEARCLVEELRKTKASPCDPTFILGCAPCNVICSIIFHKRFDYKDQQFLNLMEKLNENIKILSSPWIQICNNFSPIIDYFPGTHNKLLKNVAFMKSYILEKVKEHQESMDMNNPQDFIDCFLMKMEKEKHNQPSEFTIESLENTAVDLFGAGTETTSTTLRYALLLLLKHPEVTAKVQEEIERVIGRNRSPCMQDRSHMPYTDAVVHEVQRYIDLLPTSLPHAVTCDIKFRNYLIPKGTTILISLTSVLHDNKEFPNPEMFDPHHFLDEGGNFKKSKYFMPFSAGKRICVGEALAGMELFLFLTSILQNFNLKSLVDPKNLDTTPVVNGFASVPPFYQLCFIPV
# Cytochrome P450 2D6 (Homo sapiens), sequence (P10635 whole entry, looked up): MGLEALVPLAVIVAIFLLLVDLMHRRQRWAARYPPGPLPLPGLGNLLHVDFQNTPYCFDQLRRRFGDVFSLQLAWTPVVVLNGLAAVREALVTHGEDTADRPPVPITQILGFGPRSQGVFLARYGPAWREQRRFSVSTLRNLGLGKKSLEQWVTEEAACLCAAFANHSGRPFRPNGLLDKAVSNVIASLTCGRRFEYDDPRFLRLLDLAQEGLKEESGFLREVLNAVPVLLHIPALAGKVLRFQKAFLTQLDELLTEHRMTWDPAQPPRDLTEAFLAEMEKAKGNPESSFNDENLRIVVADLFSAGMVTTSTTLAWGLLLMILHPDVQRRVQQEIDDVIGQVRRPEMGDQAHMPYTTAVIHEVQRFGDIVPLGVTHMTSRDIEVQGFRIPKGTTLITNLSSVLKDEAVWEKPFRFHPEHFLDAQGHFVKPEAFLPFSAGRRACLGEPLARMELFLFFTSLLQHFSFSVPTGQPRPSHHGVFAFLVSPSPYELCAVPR
smiles,measurement,setting,value
CC(=O)N[C@@H](CCC(N)=O)C(=O)O,Potency,[1],inactive
same,Potency,[2],inactive
same,Potency,[3],inactive
same,Potency,[4],inactive
Cc1c(C)c2c(c(C)c1OC(=O)c1cccnc1)CC[C@@](C)(CCC[C@H](C)CCC[C@H](C)CCCC(C)C)O2,Potency,[1],inactive
same,Potency,[2],inactive
same,Potency,[3],inactive
same,Potency,[4],inactive
COc1c(N2CCNC(C)C2)c(F)cc2c(=O)c(C(=O)O)cn(C3CC3)c12 (stereo not given),Potency,[1],inactive
same,Potency,[2],inactive
same,Potency,[3],inactive
same,Potency,[4],inactive
CC1=C(C/C=C(\C)CCC[C@H](C)CCC[C@H](C)CCCC(C)C)C(=O)c2ccccc2C1=O,Potency,[1],inactive
same,Potency,[2],inactive
same,Potency,[4],inactive
O=C(c1cc(Cc2n[nH]c(=O)c3ccccc23)ccc1F)N1CCN(C(=O)C2CC2)CC1,Potency,[2],inactive
same,Potency,[4],inactive
CC[C@H](Nc1ncnc2nc[nH]c12)c1nc2cccc(F)c2c(=O)n1-c1ccccc1,Potency,[2],inactive
same,Potency,[3],inactive
same,Potency,[4],inactive
Cn1cncc1[C@@](N)(c1ccc(Cl)cc1)c1ccc2c(c1)c(-c1cccc(Cl)c1)cc(=O)n2C,Potency,[2],inactive
same,Potency,[4],inactive
Oc1c(I)cc(I)c2cccnc12,Potency,[2],inactive
same,Potency,[4],inactive
CCOc1cc2ncc(C#N)c(Nc3ccc(OCc4ccccn4)c(Cl)c3)c2cc1NC(=O)/C=C/CN(C)C,outcome,[2],inactive [at 11.4 µM]
same,"activity change, negative = inhibition",[3],-11.6% [at 11.4 µM]
same,"activity change, negative = cytotoxicity",[4],-35.9% [at 11.4 µM]
N#CC[C@H](C1CCCC1)n1cc(-c2ncnc3[nH]ccc23)cn1,Potency,[2],inactive
same,Potency,[3],inactive
same,Potency,[4],inactive
Cc1cn(-c2cc(NC(=O)c3ccc(C)c(Nc4nccc(-c5cccnc5)n4)c3)cc(C(F)(F)F)c2)cn1,Potency,[2],inactive
same,Potency,[3],inactive
same,Potency,[4],inactive
O=C(O)c1ccccn1,Potency,[1],inactive
same,Potency,[2],inactive
same,Potency,[3],inactive
same,Potency,[4],inactive
same,Potency,[5],inactive
same,Potency,[6],inactive
CC(C)CCCC(C)CCCC(C)CCCCC(C)CCCC(C)CCCC(C)C (stereo not given),Potency,[2],inactive
same,Potency,[3],inactive
same,Potency,[4],inactive
CC(C)C[C@H](NC(=O)CNC(=O)c1cc(Cl)ccc1Cl)B(O)O,Potency,[1],inactive
same,Potency,[3],0.794 µM (active)
CCOP(=O)(OCC)C(C)NC(=O)N(CCCl)N=O (stereo not given),Potency,[2],inactive
same,Potency,[3],inactive
same,Potency,[4],inactive
same,outcome,[7],inactive
same,Potency,[8],inactive
CC(=O)N[C@@H](Cc1ccc(O)cc1)C(=O)O,Potency,[2],inactive
same,Potency,[3],inactive
same,Potency,[4],inactive
C[C@H](CN1CCCC1)C(=O)c1ccc(C(F)(F)F)cc1,Potency,[1],inactive
same,Potency,[2],inactive
same,Potency,[4],inactive
C[C@@H]1CCN(C(=O)CC#N)C[C@@H]1N(C)c1ncnc2[nH]ccc12,Potency,[2],inactive
same,Potency,[3],inactive
same,Potency,[4],inactive
CNC(=O)c1ccc(N2C(=S)N(c3ccc(C#N)c(C(F)(F)F)c3)C(=O)C2(C)C)cc1F,Potency,[1],8.91 µM (active)
same,Potency,[2],inactive
same,Potency,[4],inactive
CS(=O)(=O)Nc1ccc([N+](=O)[O-])cc1Oc1ccccc1,Potency,[2],inactive
same,Potency,[3],inactive
same,Potency,[4],inactive
CNC(=O)c1cc(Oc2ccc(NC(=O)Nc3ccc(Cl)c(C(F)(F)F)c3)c(F)c2)ccn1,Potency,[1],14.1 µM (active)
same,Potency,[2],inactive
same,Potency,[4],inactive
COc1cc2nccc(Oc3ccc(NC(=O)C4(C(=O)Nc5ccc(F)cc5)CC4)cc3)c2cc1OC,Potency,[2],inactive
same,Potency,[4],inactive
CC(C)(C)C(O)/C=C/c1ccc2c(c1)OCO2 (stereo not given),Potency,[2],inactive
same,Potency,[3],inactive
same,Potency,[4],inactive
C[C@@H](N)C(=O)O,Potency,[2],inactive
same,Potency,[3],inactive
same,Potency,[4],inactive
Cc1ccc(C(=O)Nc2ccc(CN3CCN(C)CC3)c(C(F)(F)F)c2)cc1C#Cc1cnc2cccnn12,Potency,[1],3.55 µM (active)
same,Potency,[4],22.4 µM (active)
CC(C)(C)c1cc(C(C)(C)C)c(NC(=O)c2c[nH]c3ccccc3c2=O)cc1O,Potency,[2],inactive
same,Potency,[3],inactive
same,Potency,[4],inactive
Nc1ccc(C(=O)c2cc3c(ccc4ccccc43)[nH]2)cc1,Potency,[9],14.1 µM (active)
COc1cc2c(cc1OC)CC(=O)N(CCCN(C)C[C@H]1Cc3cc(OC)c(OC)cc31)CC2,Potency,[2],inactive
same,Potency,[3],inactive
same,Potency,[4],inactive
CCCCCCCc1ccc(CCc2cccc(O)c2C(=O)O)cc1,Potency,[9],inactive
CCN(CC)CCCCNc1nc2cc(Cl)c(Cl)cc2nc1-c1ccc(-c2cccs2)s1,Potency,[9],10 µM (active)
CCCOC(=O)c1ccc(O)cc1,Potency,[2],inactive
same,Potency,[3],inactive
same,Potency,[4],inactive
CC(=O)[O][Hg][c]1ccccc1,Potency,[2],3.98 µM (active)
same,Potency,[3],2.24 µM (active)
same,Potency,[4],10 µM (active)
same,Potency,[10],inactive
same,Potency,[8],inactive
same,Potency,[6],2.45 µM (active)
Cc1ccccc1N=Nc1ccc(N=Nc2c(O)ccc3ccccc23)c(C)c1,Potency,[2],inactive
same,Potency,[3],inactive
same,Potency,[4],inactive
Cc1nnc(C(C)C)n1C1CC2CCC(C1)N2CC[C@H](NC(=O)C1CCC(F)(F)CC1)c1ccccc1 (stereo not given in full),Potency,[2],inactive
same,Potency,[3],inactive
same,Potency,[4],inactive
Cc1c(C(=O)Nc2ccc(N3C[C@@H](C)O[C@@H](C)C3)nc2)cccc1-c1ccc(OC(F)(F)F)cc1,Potency,[2],inactive
same,Potency,[3],20 µM (active)
same,Potency,[4],inactive
COc1c(C)cnc(Cn2cnc3c(Cl)nc(N)nc32)c1C,Potency,[9],inactive
Cc1cc(C(=O)NNCc2ccccc2)no1,Potency,[2],inactive
same,Potency,[3],inactive
same,Potency,[4],inactive
CCN(CC)c1ccc(C(=C2C=CC(=[N+](CC)CC)C=C2)c2cc(S(=O)(=O)O)ccc2S(=O)(=O)[O-])cc1,Potency,[1],inactive
same,Potency,[3],inactive
CCCS(=O)(=O)Nc1ccc(F)c(C(=O)c2c[nH]c3ncc(-c4ccc(Cl)cc4)cc23)c1F,Potency,[2],inactive
same,Potency,[4],inactive
Clc1ccccc1CN1CCc2sccc2C1,Potency,[2],inactive
same,Potency,[3],inactive
same,Potency,[4],inactive
C#CC(C)(CC)OC(=O)c1ccccc1C(=O)O (stereo not given),Potency,[2],inactive
same,Potency,[3],inactive
same,Potency,[4],inactive
CC1=C(O)C(=O)C=C2C1=CC=C1[C@@]2(C)CC[C@@]2(C)[C@@H]3C[C@](C)(C(=O)O)CC[C@]3(C)CC[C@]12C,Potency,[10],22.4 µM (active)
CCCN(CCC)c1c([N+](=O)[O-])cc(S(N)(=O)=O)cc1[N+](=O)[O-],Potency,[11],28.2 µM (active)
C[C@]12CC[C@H]3[C@@H](CCC4=CC(=O)CC[C@@]43C)[C@H]1CC[C@H]2O,outcome,[7],inactive
same,Potency,[8],inactive
N=c1c2c(-c3ccccc3)c(-c3ccccc3)n(Cc3ccccc3)c2ncn1C1CCC(O)CC1 (stereo not given),outcome,[7],inactive
same,Potency,[8],inactive
COCC1(CO)C(=O)C2CCN1CC2 (stereo not given),outcome,[7],inactive
same,Potency,[8],inactive
same,Potency,[5],inactive
same,Potency,[6],inactive
CCCN1CCO[C@@H]2c3cc(O)ccc3OC[C@@H]21,outcome,[7],inactive
same,Potency,[8],inactive
